The full list was thinned out, with hits kept by preference.
SF-1 inh = blocks the human nuclear receptor SF-1; inhibition, % at 10 µM; Q13285; AID 525; CHO-K1 Gal4-SF-1 LBD luciferase reporter; 65,000 compounds, 0.55% hits;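 active = inhibition above the mean inhibition of all tested compounds plus 3 SD, cut at about 48% in these data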
Target sequence (Q13285 whole entry, looked up, the tested form may be a part): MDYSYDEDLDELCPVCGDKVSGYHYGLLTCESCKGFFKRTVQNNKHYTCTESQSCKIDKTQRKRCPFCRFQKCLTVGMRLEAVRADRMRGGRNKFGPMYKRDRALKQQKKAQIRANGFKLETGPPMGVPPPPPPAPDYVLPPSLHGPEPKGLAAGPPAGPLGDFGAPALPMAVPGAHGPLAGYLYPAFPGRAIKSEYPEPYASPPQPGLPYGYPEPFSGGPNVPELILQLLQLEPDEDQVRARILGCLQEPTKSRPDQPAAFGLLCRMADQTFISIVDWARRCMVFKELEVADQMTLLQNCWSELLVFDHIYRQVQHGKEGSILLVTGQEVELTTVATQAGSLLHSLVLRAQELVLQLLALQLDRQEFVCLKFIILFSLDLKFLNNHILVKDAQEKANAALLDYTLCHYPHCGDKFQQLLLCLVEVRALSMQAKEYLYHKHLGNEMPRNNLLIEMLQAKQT
Each line names hits and unclear results; the compound was inactive in the other large screens.

C=CCn1c(NCCc2ccccc2)nc2c1c(=O)n(C)c(=O)n2C	none
c1ccc(OCCSc2nnc3sc4ccccc4n23)cc1	SF-1 inh 54.2
COc1ccc(NC(=O)Nc2cccc(C)n2)cc1	none
O=C(CCNc1ccccc1)c1ccc2c(c1)OCO2	none
O=C(Nc1nc(-c2ccccn2)cs1)c1ccc(S(=O)(=O)N2CCCCC2)cc1	SF-1 inh 64.1
O=C(Nc1nc2cc3c(cc2s1)OCO3)C1=COCCO1	SF-1 inh 62.2
Cc1ccc(-c2nnc(Nc3ccccc3)o2)cc1	SF-1 inh 67.9
O=C(CSc1nnnn1-c1ccccc1)NC(=O)Nc1ccc2c(c1)OCCO2	none
Cc1ccc(Nc2nc3nonc3[nH]c2=O)cc1	none
Cc1ccc(Nc2nc(=O)c3cccnc3s2)cc1	none
CCCC(=O)c1ccc(N2CCOCC2)c(F)c1	none
COC(=O)c1ccc(=O)n(-c2ccc(OC)cc2)c1	none
O=C(O)C1CCCN1S(=O)(=O)c1ccc(Cl)c(Cl)c1 (configuration not stated)	none
C=CCNc1ncnc2c1cnn2-c1ccc(Cl)cc1	none
O=C(O)CCC(=O)Nc1nc(-c2ccccc2)cs1	none
Cc1cc(-c2ccco2)n(CC(=O)NCc2ccco2)n1	none
CC1(C)CC(=O)c2cnc(NCc3ccco3)nc2C1	none
COCCCN(C(C)=O)c1nc(-c2ccccc2)cs1	none
c1ccc(-c2noc(C34CC5CC(CC(C5)C3)C4)n2)nc1	none
Cc1ccc(-c2nc(CS(=O)CC(=O)NCc3ccccn3)c(C)o2)cc1 (configuration not stated)	none
CS(=O)(=O)N1CCN(c2nc(-c3ccc(F)cc3)cs2)CC1	none
CCC(=O)Nc1nc2ccc3nc(C)sc3c2s1	none
c1ccc(-c2nc(NCC3CCCO3)c3ccccc3n2)nc1 (configuration not stated)	none
CCOc1ccc(NC(=O)CSc2nnc(C3CC3)n2N)cc1	none
Cn1c2ccccc2c2ncn(CCC3=CCCCC3)c(=O)c21	none
Oc1c(CN2CCCCC2)cc(COCc2ccccc2)c2cccnc12	SF-1 inh 88.7
CC(C)(C)C1CCc2[nH]c3ccccc3c(=O)c2C1 (configuration not stated)	none
Cc1nc2ccc(N)cc2s1	none
CSc1nc(=NC(C)=O)ss1	none
CS(=O)(=O)c1ccc2nc(NC(=O)c3ccco3)sc2c1	none
O=C(NCCc1ccccc1)c1cc(-c2ccco2)on1	none
Cc1ccccc1Cn1nc(C)c(NC(=O)c2noc3c2CC(C(C)(C)C)CC3)c1C (configuration not stated)	none
Cn1c(=O)c2c(nc(N3CCCCCC3)n2Cc2cccc3ccccc23)n(C)c1=O	none
CCNCCNC(=O)c1c(O)c2cccc3c2n(c1=O)CCC3	none
CNC(=O)Cn1c(=O)n(C)c2ccccc21	none
COc1cccc(-c2nc(-c3ccc(NC(=O)c4cccnc4)cc3)no2)c1	none
Nc1c(C(=O)Nc2ccc3c(c2)OCCO3)nnn1CCc1ccccc1	none
CCn1c2ccccc2c2cc(Nc3cc(C)nc4ncnn34)ccc21	SF-1 inh 70.3
CC1(C)Cc2c(C#N)c(N3CCOCC3)nc(Cc3ccccc3)c2CO1	none
CCn1c(SCC(=O)N2CCN(S(=O)(=O)c3ccccc3)CC2)nnc1-c1cccs1	none
COc1ccc(OCc2cccc(C(=O)O)c2)cc1	SF-1 inh 94.5
CCCc1cc(C(N)=O)c(NC(=O)c2ccco2)s1	none
Cc1cccc(CS(=O)(=O)Cc2ccc(C(=O)NCc3cccnc3)o2)c1	none
CCOc1ccc(C2=Nn3c(nnc3-c3ccccc3OC)SC2)cc1	SF-1 inh 73
Nc1cccc(-c2nc3ccc(N)cc3s2)c1	SF-1 inh 61
COc1cccc(C(=O)/C=C/Nc2cc(C)ccc2O)c1	none
O=c1c2ccccc2nc2c3ccccc3c(N3CCOCC3)nn12	none
O=S(=O)(c1cccc(C(F)(F)F)c1)N1CCN(c2nnnn2-c2ccccc2)CC1	none
COc1cc2c(C#N)c(N3CCN(c4ccccc4OC)CC3)nc(N)c2c(N)n1	SF-1 inh 73
C=CCOC(=O)c1[nH]c2c(c1C)C(=O)CC(c1cc(OC)c(OC)c(OC)c1)C2 (configuration not stated)	SF-1 inh 52.4
CCOC(=O)c1ccc(NS(=O)(=O)c2ccc3[nH]c(=O)[nH]c3c2)cc1	none
COC(=O)C1=CN(C2CC2)C=C(C(=O)OC)C1c1ccccc1OC	none
COc1cccc(-c2nnc(NC(=O)c3ccc(S(=O)(=O)N4CC(C)OC(C)C4)cc3)o2)c1 (configuration not stated)	SF-1 inh 49.3
CCCCN(C)C(=O)Cn1cnc2sc(C)cc2c1=O	none
CN1CCN(C(=O)c2cc3nc(-c4ccc(Cl)cc4)cc(C(F)(F)F)n3n2)CC1	none
COc1ccc(NC(=O)c2ccc3c(c2)OCO3)cc1Cl	none
CCOC(=O)c1cc2sccc2n1CCCN1C(=O)c2ccccc2C1=O	none
N#CC1=C(N)C(C#N)(C#N)C2(CCC3(CC2)OCCO3)C2CC3(CC=C12)OCCO3 (configuration not stated)	none
Cn1c(SCC(=O)Nc2sc3c(c2C#N)CCC3)nnc1C1COc2ccccc2O1 (configuration not stated)	none
COCCCNC(=O)C1CCN(S(=O)(=O)N(CC(C)C)CC(C)C)CC1	none
COCCn1c(C)cc(C(=O)COC(=O)C23CC4CC(CC(O)(C4)C2)C3)c1C	none
CCOC(=O)c1c(NC(=O)CSc2nc(C)cc(C)c2C#N)sc(C(C)=O)c1C	none
c1ccc(N2CCN(c3nc(-c4ccccn4)nc4ccccc34)CC2)cc1	SF-1 inh 51.8
Cn1c(=O)c(=O)n(C)c2cc(S(=O)(=O)N3CCCCCC3)ccc21	none
Cc1cc(Nc2ccc(F)cc2F)n2ncnc2n1	none
COc1cc(C)nc(Nc2nc(C)c(C(C)=O)s2)n1	none
CCOC(=O)Cn1c(-c2ccccn2)nc2ccccc21	none
C=CCNc1sc(C(=O)c2cccs2)c(N)c1C#N	none
c1ccc(N2CCN(c3nc4cc5c(cc4s3)OCO5)CC2)cc1	none
C/C(=N\O)C(=O)C(CN1CCCCC1)CN1CCCCC1	none
CCc1ccc2oc(-c3cc(N)ccc3O)nc2c1	SF-1 inh 56.0
Cc1ccc(-c2nc(NC(=O)CSc3nnnn3-c3ccccc3)ns2)cc1	none
O=C(O)c1cccc(COc2ccc(CO)cc2Cl)c1	SF-1 inh 94.4

Compound activity from PubChem.
